The full data set covers some 8,800 targets. This sample favours those with a hit. About 0.5% of all pairs of compound and target were hits. A number with no mark means an inactive call.
compound: Cc1cn(-c2cc(NC(=O)c3ccc(C)c(Nc4nccc(-c5cccnc5)n4)c3)cc(C(F)(F)F)c2)cn1 [nilotinib]; test: log2 fold change, soluble protein after heating vs DMSO (PISA); higher = thermal stabilisation; K562 lysate, 10 uM; active = over 0.2 and 3.5 SD of the protein, either way, in both replicates (recomputed)
Outline: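 Pellets of K562 cells were dounce-homogenised in PBS pH 7.4 with 1 mM MgCl2, and the crude extract was held at 1 mg/mL protein for a 30 min treatment with 10 μM compound. Aliquots were heated for 3 min over 48°C-58°C and pooled before NP-40 was added to 0.5% at 4°C. The supernatant from 21,000xg for 90 min was quantified by TMTpro 16plex LC-MS/MS with channel sums equalised. Values are reported from duplicates as log-two fold change in thermal stability relative to solvent controls.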

UniProt P61011, sequence (P61011 whole entry, looked up): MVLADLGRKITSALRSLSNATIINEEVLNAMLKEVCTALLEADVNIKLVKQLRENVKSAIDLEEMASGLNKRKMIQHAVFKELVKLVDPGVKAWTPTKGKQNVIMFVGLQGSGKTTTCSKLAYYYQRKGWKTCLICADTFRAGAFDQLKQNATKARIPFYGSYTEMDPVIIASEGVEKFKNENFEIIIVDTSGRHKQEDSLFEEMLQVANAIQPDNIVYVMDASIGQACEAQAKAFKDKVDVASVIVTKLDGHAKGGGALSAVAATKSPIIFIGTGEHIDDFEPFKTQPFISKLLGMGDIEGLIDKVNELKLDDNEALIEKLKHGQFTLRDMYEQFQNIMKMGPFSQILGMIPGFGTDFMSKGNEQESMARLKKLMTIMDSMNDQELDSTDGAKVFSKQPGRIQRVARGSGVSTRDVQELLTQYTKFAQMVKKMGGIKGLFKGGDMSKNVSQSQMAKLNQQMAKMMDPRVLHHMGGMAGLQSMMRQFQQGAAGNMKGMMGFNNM
UniProt Q08AE8, sequence (Q08AE8 whole entry, looked up): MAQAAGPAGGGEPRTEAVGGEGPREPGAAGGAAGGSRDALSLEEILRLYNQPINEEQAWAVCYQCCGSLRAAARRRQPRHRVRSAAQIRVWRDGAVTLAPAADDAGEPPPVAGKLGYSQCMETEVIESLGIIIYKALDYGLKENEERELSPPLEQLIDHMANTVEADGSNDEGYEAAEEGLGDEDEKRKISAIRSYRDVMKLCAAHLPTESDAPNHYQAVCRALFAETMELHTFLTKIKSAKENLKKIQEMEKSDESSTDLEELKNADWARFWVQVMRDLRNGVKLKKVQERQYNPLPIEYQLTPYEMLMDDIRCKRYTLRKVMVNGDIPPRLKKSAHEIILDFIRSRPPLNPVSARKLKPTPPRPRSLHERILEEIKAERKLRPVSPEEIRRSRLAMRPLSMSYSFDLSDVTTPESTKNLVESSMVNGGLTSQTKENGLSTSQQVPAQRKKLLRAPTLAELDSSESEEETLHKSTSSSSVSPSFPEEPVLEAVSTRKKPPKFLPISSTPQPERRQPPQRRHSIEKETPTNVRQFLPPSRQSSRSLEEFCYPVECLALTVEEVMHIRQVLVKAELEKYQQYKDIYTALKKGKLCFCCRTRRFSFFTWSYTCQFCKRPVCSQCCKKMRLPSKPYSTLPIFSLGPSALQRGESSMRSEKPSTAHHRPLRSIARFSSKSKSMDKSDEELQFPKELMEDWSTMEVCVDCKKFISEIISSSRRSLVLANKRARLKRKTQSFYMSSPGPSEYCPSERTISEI
UniProt Q86XZ4, sequence (Q86XZ4 whole entry, looked up): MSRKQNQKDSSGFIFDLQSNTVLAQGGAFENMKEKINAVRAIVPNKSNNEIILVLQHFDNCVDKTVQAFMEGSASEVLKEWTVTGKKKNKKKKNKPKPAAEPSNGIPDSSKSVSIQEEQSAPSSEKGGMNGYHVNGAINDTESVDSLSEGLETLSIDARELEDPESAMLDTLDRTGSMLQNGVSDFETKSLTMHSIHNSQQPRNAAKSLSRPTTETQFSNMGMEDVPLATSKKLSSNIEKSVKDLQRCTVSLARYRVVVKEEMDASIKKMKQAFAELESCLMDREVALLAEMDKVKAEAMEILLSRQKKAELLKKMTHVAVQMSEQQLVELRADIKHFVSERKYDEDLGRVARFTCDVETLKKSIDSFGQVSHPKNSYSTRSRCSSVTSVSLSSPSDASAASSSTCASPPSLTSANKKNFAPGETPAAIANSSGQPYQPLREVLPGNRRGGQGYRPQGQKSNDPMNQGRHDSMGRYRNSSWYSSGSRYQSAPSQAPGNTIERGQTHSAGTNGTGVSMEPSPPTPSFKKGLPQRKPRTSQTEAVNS
UniProt Q99963, sequence (Q99963 whole entry, looked up): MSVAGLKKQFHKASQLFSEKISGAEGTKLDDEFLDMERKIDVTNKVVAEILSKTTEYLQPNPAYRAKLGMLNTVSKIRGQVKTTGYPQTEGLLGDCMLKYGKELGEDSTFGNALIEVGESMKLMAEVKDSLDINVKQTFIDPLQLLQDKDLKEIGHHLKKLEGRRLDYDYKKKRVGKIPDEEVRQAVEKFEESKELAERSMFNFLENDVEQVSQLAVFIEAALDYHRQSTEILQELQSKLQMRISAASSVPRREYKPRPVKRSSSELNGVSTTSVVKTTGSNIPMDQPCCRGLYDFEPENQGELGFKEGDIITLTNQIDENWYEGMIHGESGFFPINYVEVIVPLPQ
UniProt Q9UPR3, sequence (Q9UPR3 whole entry, looked up): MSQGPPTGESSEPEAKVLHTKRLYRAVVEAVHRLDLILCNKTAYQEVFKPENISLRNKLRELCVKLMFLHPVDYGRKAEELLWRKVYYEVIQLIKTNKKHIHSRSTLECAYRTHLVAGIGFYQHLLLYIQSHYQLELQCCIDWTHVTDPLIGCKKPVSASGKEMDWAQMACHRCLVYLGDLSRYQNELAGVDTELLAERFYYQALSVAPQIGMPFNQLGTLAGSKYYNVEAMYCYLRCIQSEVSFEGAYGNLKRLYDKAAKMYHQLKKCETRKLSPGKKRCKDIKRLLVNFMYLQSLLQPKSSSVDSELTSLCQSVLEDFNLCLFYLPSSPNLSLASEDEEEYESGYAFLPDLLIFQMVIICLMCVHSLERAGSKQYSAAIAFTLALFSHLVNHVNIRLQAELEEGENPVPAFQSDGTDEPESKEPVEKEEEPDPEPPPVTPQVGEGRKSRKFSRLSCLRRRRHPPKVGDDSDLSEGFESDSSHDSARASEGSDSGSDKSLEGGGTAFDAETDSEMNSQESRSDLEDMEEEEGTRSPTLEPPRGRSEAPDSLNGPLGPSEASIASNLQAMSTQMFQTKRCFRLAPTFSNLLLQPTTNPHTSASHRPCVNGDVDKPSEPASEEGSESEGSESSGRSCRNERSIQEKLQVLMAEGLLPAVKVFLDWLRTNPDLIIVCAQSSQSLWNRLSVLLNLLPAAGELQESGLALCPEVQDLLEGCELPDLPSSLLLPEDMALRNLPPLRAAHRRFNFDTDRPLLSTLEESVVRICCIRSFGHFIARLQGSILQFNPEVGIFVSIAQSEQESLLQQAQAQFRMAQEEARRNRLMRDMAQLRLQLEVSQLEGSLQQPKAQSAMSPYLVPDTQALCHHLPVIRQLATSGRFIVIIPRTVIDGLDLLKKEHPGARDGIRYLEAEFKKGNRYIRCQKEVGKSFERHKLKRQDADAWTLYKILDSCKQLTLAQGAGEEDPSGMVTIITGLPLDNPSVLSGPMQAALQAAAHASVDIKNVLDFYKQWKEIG
UniProt P08047, sequence (P08047 whole entry, looked up): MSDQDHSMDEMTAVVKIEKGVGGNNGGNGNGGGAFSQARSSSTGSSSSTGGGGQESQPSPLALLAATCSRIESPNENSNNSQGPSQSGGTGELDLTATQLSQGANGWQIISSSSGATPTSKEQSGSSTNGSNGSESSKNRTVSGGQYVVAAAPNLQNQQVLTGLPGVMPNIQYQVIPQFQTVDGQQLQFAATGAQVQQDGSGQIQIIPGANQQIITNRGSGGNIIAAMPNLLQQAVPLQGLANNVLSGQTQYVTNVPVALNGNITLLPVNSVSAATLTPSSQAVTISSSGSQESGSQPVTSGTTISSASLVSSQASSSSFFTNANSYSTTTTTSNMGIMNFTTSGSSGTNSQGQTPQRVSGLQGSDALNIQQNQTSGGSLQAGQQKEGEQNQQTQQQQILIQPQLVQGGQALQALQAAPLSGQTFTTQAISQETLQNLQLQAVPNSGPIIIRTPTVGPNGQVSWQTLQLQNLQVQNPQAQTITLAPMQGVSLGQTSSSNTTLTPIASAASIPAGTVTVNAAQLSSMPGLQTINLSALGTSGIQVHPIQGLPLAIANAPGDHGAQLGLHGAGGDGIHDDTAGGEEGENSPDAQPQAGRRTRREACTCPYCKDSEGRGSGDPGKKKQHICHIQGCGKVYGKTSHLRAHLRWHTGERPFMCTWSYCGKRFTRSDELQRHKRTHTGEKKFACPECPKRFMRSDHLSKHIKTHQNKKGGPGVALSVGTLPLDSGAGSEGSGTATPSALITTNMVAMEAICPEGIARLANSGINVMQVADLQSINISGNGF
UniProt P49281, sequence (P49281 whole entry, looked up): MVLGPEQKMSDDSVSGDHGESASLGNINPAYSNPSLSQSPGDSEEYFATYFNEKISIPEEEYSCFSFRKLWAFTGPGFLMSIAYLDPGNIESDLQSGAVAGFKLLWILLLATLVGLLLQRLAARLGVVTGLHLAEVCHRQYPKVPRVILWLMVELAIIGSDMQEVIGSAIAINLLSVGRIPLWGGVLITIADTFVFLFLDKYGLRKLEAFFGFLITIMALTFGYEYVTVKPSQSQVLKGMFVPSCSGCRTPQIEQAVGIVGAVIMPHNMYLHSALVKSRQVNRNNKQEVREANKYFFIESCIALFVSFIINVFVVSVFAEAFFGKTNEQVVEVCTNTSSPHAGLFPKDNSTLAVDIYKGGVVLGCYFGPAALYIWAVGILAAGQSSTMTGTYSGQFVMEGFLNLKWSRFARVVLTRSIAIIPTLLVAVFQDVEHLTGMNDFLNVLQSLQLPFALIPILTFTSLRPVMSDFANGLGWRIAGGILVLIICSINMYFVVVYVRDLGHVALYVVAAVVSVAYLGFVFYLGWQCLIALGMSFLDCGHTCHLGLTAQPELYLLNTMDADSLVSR
UniProt Q9NYA1, sequence (Q9NYA1 whole entry, looked up): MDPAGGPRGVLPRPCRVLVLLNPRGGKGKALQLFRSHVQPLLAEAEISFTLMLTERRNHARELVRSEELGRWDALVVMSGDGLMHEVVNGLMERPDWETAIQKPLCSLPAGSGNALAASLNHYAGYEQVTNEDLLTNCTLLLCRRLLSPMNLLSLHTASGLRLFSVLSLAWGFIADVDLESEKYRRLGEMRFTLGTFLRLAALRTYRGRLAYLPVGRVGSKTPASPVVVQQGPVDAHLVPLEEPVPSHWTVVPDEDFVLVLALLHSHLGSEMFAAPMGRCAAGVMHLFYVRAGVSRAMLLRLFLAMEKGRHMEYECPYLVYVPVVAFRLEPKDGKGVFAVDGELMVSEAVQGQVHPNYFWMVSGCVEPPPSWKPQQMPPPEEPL
UniProt Q8NHG7, sequence (Q8NHG7 whole entry, looked up): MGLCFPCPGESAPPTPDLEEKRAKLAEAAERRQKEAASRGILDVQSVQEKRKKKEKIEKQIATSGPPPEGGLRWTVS

Target | log2 fold change
SLC11A2 isoform 3 (UniProt P49281) | -0.099
SLC12A6 (UniProt Q9UHW9) | -0.004
TAF9 (UniProt Q16594) | -0.043
SKA1 (UniProt Q96BD8) | -0.095
SMTN isoform 6 (UniProt P53814) | -0.011
SHC1 isoform 6 (UniProt P29353) | 0.034
SPIRE1 (UniProt Q08AE8) | 0.064
SNW1 (UniProt Q13573) | 0.002
SLC25A32 (UniProt Q9H2D1) | 0.007
TARBP2 (UniProt Q15633) | 0.003
SYNE2 isoform 2 (UniProt Q8WXH0) | 0.086
SMG5 (UniProt Q9UPR3) | -0.058
SH3GL3 isoform 3 (UniProt Q99963) | -0.075
STAU1 (UniProt O95793) | -0.008
SMARCAD1 isoform 2 (UniProt Q9H4L7) | -0.001
SLC25A36 (UniProt Q96CQ1) | 0.081

Target | log2 fold change
SMARCA4 (UniProt P51532) | -0.002
SP1 (UniProt P08047) | -0.035
SMG1 (UniProt Q96Q15) | -0.029
SPHK1 isoform 2 (UniProt Q9NYA1) | 0.03
SMC1B isoform 3 (UniProt Q8NDV3) | 0.022
SMG7 (UniProt Q92540) | 0.001
SLC25A38 (UniProt Q96DW6) | -0.097
SMC3 (UniProt Q9UQE7) | 0
SVIP (UniProt Q8NHG7) | -0.006
STK24 (UniProt B4DR80) | 0.031
SPC25 (UniProt Q9HBM1) | 0.042
SPATS2 (UniProt Q86XZ4) | -0.069
SLC26A6 (UniProt Q9BXS9) | 0.057
SRP54 (UniProt P61011) | 0.039
SSB (UniProt E7ERC4) | -0.059
SSU72 (UniProt Q9NP77) | 0.031

From the supplement of paper PMC10849652
